Hits are enriched below; roughly 3.6% of the tested compounds scored in any of these assays.
mHTT CaM bind – mHTT-calmodulin interaction abrogation; P42858; AlphaScreen His-mHTT/GST-CaM binding, luminescence; inhibition, % at 15 µM; 190,000 tested, 3.6% active;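 note: 0% = both proteins with DMSO and 100% = one protein alone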
Pf apPOL inh – Pf-apPOL DNA polymerase inhibition | inhibition, % at 10 µM | Recombinant Pf-apPOL, molecular beacon fluorescence, 1.5 h | 210,000 tested, 0.25% active
* marks the source's active call; other numbers are inactive results. Cut-off read from the data, not from the text of the source: active = inhibition above about 50%; inactive = the rest.

CCCOc1nccnc1N1CCC(NC(=O)Cc2c(C)noc2C)C1 (stereo not drawn) was read as mHTT CaM bind 7 and Pf apPOL inh 1.
`Brc1ccc2[nH]c3c(c2c1)CCC3` gave Pf apPOL inh 0.
`CC(=O)C1=C(C)NC(SCC(=O)c2ccc(C)cc2)=C(C#N)C1c1ccco1` (stereo not drawn) gave mHTT CaM bind -12 and Pf apPOL inh -3.
Screening COc1cc(OC)c(-c2nc(-c3ccsc3)c(-c3ccccc3)[nH]2)cc1OC returned mHTT CaM bind 68* and Pf apPOL inh -1.
For Cc1ccc(C)c(S(=O)(=O)N=C2C=CC(=O)C(Br)=C2)c1 the results were mHTT CaM bind 65* and Pf apPOL inh -2.
Screening COc1cccc(C2C3=C(Nc4ncnn42)c2ccccc2OC3c2ccccc2F)c1 (stereo not drawn) returned mHTT CaM bind 5 and Pf apPOL inh 7.
`CCOC(=O)Oc1c(Cl)cc2oc(=O)sc2c1Cl` gave mHTT CaM bind 77* and Pf apPOL inh 2.
Screening CCN1CCN(C/C=C/c2ccccc2[N+](=O)[O-])CC1 returned mHTT CaM bind 1 and Pf apPOL inh -7.
Screening Cc1cc(C)c(-c2ccn(C(=O)c3snnc3C)n2)[nH]1 returned Pf apPOL inh -2.
For CCCC(=O)N(CCN1CCOCC1)c1nc2ccc(Br)cc2s1 the results were mHTT CaM bind 26 and Pf apPOL inh -9.
`O=C1Nc2ccc(Br)cc2/C1=C/c1ccc(Cl)cc1` gave mHTT CaM bind 26 and Pf apPOL inh -6.
For O=C1CC(c2ccc(Cl)cc2)CC2=C1C(c1ccccc1[N+](=O)[O-])Nc1ccccc1N2 (stereo not drawn) the results were mHTT CaM bind 25 and Pf apPOL inh -7.
CCOc1cc(/C=C2\SC(=N)NC2=O)ccc1OCc1ccc(Br)cc1 was read as mHTT CaM bind 34 and Pf apPOL inh 3.
`Cc1ccc(NC(=O)N2CC3CCCN3c3ccccc32)c(Cl)c1` (stereo not drawn) gave mHTT CaM bind 76* and Pf apPOL inh -1.
`Cc1cccc(-c2nc(C3CCN(C(=O)Cc4cccc(F)c4)CC3)no2)c1` gave mHTT CaM bind 20 and Pf apPOL inh 0.
For c1cncc(-c2noc(C3CCCCN3Cc3ccco3)n2)c1 (stereo not drawn) the results were mHTT CaM bind 4 and Pf apPOL inh 2.
For O=C(Cc1c[nH]c2ncccc12)NCc1ccccc1 the results were mHTT CaM bind 1 and Pf apPOL inh -1.
`CCn1cc2c(c1-c1ccccc1)c(=O)n(C)c(=O)n2C` gave mHTT CaM bind -4 and Pf apPOL inh 6.
For Cc1ccc(C(=O)Nc2ccc(N3CCOCC3)cc2)cc1C the results were mHTT CaM bind 11 and Pf apPOL inh 3.
COc1ccc(C2C=C(c3cccc(Br)c3)Nc3ncnn32)cc1 (stereo not drawn) was read as mHTT CaM bind 59* and Pf apPOL inh -10.
`O=C1CC2CS(=O)(=O)CC2N1c1ccccc1` (stereo not drawn) gave mHTT CaM bind -5.
`Cn1c(CNC(=O)CCC2CCCN(c3cc(NC4CC4)ncn3)C2)nc2ccccc21` (stereo not drawn) gave mHTT CaM bind 29 and Pf apPOL inh -3.
CC(=O)N(CN1C(=O)c2cccc([N+](=O)[O-])c2C1=O)c1cc(Cl)ccc1Cl was read as mHTT CaM bind 3 and Pf apPOL inh -1.
`CSc1cccc(NC(=O)N2CC3CCCN3c3ccccc32)c1` (stereo not drawn) gave mHTT CaM bind 81* and Pf apPOL inh -2.
COc1ccc(C(=O)C=Cc2ccc3c(c2)OCCO3)c(OCc2ccccc2)c1 was read as mHTT CaM bind 16 and Pf apPOL inh -22.
Screening O=C1NC(=O)/C(=C\c2cc(Br)c(Sc3ccc(Cl)cc3)o2)N1 returned mHTT CaM bind 26 and Pf apPOL inh -3.
Screening CN(C)c1ccc(NC(=O)Nc2cn(C)c3ccccc23)cc1 returned mHTT CaM bind 56* and Pf apPOL inh 2.
`O=C(NCCOc1ccccc1-c1ccccc1)c1ccco1` gave mHTT CaM bind 0 and Pf apPOL inh -1.
`COc1ccc(C(=O)N2CCc3c(nc4cc(-c5ccccc5Cl)[nH]n4c3=O)C2)cn1` gave mHTT CaM bind 53* and Pf apPOL inh 0.
For O=[N+]([O-])c1cccc2c1NC(c1ccc(Br)cc1)C1CC=CC21 (stereo not drawn) the results were mHTT CaM bind 82* and Pf apPOL inh 1.
Screening CCC(CO)NCC(O)CN1c2ccccc2Sc2ccccc21 (stereo not drawn) returned mHTT CaM bind 10 and Pf apPOL inh -1.
For COc1ccc(CC(=O)N2CCc3c(c(C(=O)NCc4ccccc4)nn3C)C2)cc1 the results were mHTT CaM bind 61* and Pf apPOL inh -7.
Cc1cccc(S(=O)(=O)N2CCCC(C)(C(=O)NCc3ccc(F)cc3)C2)c1 (stereo not drawn) was read as mHTT CaM bind 37 and Pf apPOL inh 1.
For Cc1nnsc1C(=O)N1CCN(c2ccc(F)cc2)CC1 the results were Pf apPOL inh 3.
CCN1c2cc(C)ccc2-n2cccc2C12CCN(C(=O)Nc1cccc(F)c1)CC2 was read as mHTT CaM bind 72* and Pf apPOL inh 5.
`COc1ccc(S(=O)(=O)N2Cc3ccccc3CC2C(=O)Nc2ccc(C)cc2C)cc1` (stereo not drawn) gave mHTT CaM bind -2 and Pf apPOL inh -2.
For COc1ccc(Cl)cc1C(=O)N1CCN(c2ccccc2F)CC1 the results were mHTT CaM bind -1 and Pf apPOL inh -11.
For CN(C)c1ccc(Nc2nc(-c3ccccn3)cs2)cc1 the results were mHTT CaM bind 100* and Pf apPOL inh -17.
O=C(NCCCO)C(=O)NCC1COC2(CCCCC2)O1 (stereo not drawn) was read as mHTT CaM bind -4 and Pf apPOL inh 2.
Nc1ccc([N+](=O)[O-])cc1C(=O)NNC(=O)c1ccco1 was read as Pf apPOL inh 68*.
For CC(C)Sc1cccc(C(=O)Nc2nnc(-c3ccnn3C(C)C)o2)c1 the results were mHTT CaM bind 68* and Pf apPOL inh -214.
COc1cc(/C=C2\SC(=Nc3ccccc3)NC2=O)cc(I)c1O was read as mHTT CaM bind 68* and Pf apPOL inh 3.
For O=C(NCc1cccnc1)C1CCN(Cc2cc3ccccc3n2Cc2ccccc2)CC1 the results were mHTT CaM bind 68* and Pf apPOL inh 3.
For O=C(CSCc1ccccc1)Nc1nnc(-c2ccsc2)o1 the results were mHTT CaM bind 42 and Pf apPOL inh -19.
CC1=CC(C)C(CNCCN2CCNCC2)C(C)C1 (stereo not drawn) was read as mHTT CaM bind 2 and Pf apPOL inh 0.
Screening Clc1ccccc1CN1CCc2nc(Nc3ccc4c(c3)OCCO4)ncc2C1 returned mHTT CaM bind 78* and Pf apPOL inh 4.
Screening CCOC(=O)COc1ccc2c(c1)OC(=Cc1ccc(Cl)c(Cl)c1)C2=O returned mHTT CaM bind 0 and Pf apPOL inh 5.
